# Reference: the supplement of paper PMC8728848
# Shown is part of a subset that was picked to be rich in the strongest signals.
# B1: Nictaba (Nicotiana tabacum), Q94EW1 (protein)
# chain: MQGQWIAARDLSITWVDNPQYWTWKTVDPNIEVAELRRVAWLDIYGKIETKNLIRKTSYAVYLVFKLTDNPRELERATASLRFVNEVAEGAGIEGTTVFISKKKKLPGELGRFPHLRSDGWLEIKLGEFFNNLGEDGEVEMRLMEINDKTWKSGIIVKGFDIRPN
# Key:
# Assay in all cases: glycan array binding signal (z-score within array); higher = stronger binding
# Conditions in all cases: glycan notation: IUPAC condensed, linker removed
# [1] = target: Fuc(a1-2)Gal(b1-3)[Fuc(a1-4)]GlcNAc(b1-3)[Gal(b1-4)GlcNAc(b1-6)]Gal(b1-4)Glc
# Outline: (§1)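 The binding signal is a Z-score computed within each array. Data were drawn from 3228 arrays in the Consortium for Functional Glycomics database, restricted to those with a known protein sequence. Scores were averaged over arrays of the same protein sequence at different concentrations or buffers, and over linkers, and negative values can be taken as non-binding.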
# Fuc(a1-2)Gal(b1-4)Glc6S = target: Fuc(a1-2)Gal(b1-4)Glc6S
# Outline: as §1
# [2] = target: Fuc(a1-2)Gal(b1-4)GlcNAc(b1-3)Gal(b1-4)GlcNAc(b1-2)Man(a1-3)[Fuc(a1-2)Gal(b1-4)GlcNAc(b1-3)Gal(b1-4)GlcNAc(b1-2)Man(a1-6)]Man(b1-4)GlcNAc(b1-4)GlcNAc
# Outline: as §1
# [3] = target: Fuc(a1-2)Gal(b1-4)[Fuc(a1-3)]GlcNAc(b1-2)Man(a1-3)[Fuc(a1-2)Gal(b1-4)[Fuc(a1-3)]GlcNAc(b1-2)Man(a1-6)]Man(b1-4)GlcNAc(b1-4)[Fuc(a1-6)]GlcNAc
# Outline: as §1
# [4] = target: Fuc(a1-2)Gal6S(b1-3)GlcNAc6S
# Outline: as §1
# [5] = target: Fuc(a1-2)Gal6S(b1-4)Glc6S
# Outline: as §1
# [6] = target: Fuc(a1-2)[Gal(a1-3)]Gal(b1-3)GlcNAc(b1-2)Man(a1-3)[Fuc(a1-2)[Gal(a1-3)]Gal(b1-3)GlcNAc(b1-2)Man(a1-6)]Man(b1-4)GlcNAc(b1-4)[Fuc(a1-6)]GlcNAc
# Outline: as §1
# [7] = target: Fuc(a1-2)[Gal(a1-3)]Gal(b1-4)GlcNAc(b1-3)GalNAc
# Outline: as §1
# [8] = target: Fuc(a1-2)[GalNAc(a1-3)]Gal(b1-4)[Fuc(a1-3)]GlcNAc
# Outline: as §1
# [9] = target: Fuc(a1-3)[Gal(b1-4)]GlcNAc(b1-2)Man(a1-3)[Fuc(a1-3)[Gal(b1-4)]GlcNAc(b1-2)Man(a1-6)]Man(b1-4)GlcNAc(b1-4)GlcNAc
# Outline: as §1
# [10] = target: Fuc(a1-3)[Gal(b1-4)]GlcNAc(b1-6)[Neu5Ac(a2-3)Gal(b1-3)]GalNAc
# Outline: as §1
# Gal(a1-2)Gal = target: Gal(a1-2)Gal
# Outline: as §1
# [11] = target: Gal(a1-3)Gal(b1-3)GlcNAc(b1-2)Man(a1-3)[Gal(a1-3)Gal(b1-3)GlcNAc(b1-2)Man(a1-6)]Man(b1-4)GlcNAc(b1-4)GlcNAc
# Outline: as §1
# Gal(b1-3)Gal(b1-4)GlcNAc = target: Gal(b1-3)Gal(b1-4)GlcNAc
# Outline: as §1
# [12] = target: Gal(b1-3)[Fuc(a1-4)]GlcNAc
# Outline: as §1
# [13] = target: Gal(b1-3)[Neu5Ac(a2-6)]GlcNAc
# Outline: as §1
# [14] = target: Gal(b1-3)[Neu5Ac(b2-6)]GlcNAc
# Outline: as §1
# [15] = target: Gal(b1-4)GlcNAc(b1-2)Man(a1-3)[Gal(b1-4)GlcNAc(b1-2)Man(a1-6)]Man(b1-4)GlcNAc(b1-4)GlcNAc
# Outline: as §1
# [16] = target: Gal(b1-4)GlcNAc(b1-2)Man(a1-3)[Gal(b1-4)GlcNAc(b1-2)Man(a1-6)]Man(b1-4)GlcNAc(b1-4)[Fuc(a1-6)]GlcNAc
# Outline: as §1
# [17] = target: Gal(b1-4)GlcNAc(b1-2)Man(a1-3)[Man(a1-6)]Man(b1-4)GlcNAc(b1-4)GlcNAc
# Outline: as §1
# Gal3S(b1-4)GlcNAc6S = target: Gal3S(b1-4)GlcNAc6S
# Outline: as §1
# Gal3S4S(b1-4)GlcNAc = target: Gal3S4S(b1-4)GlcNAc
# Outline: as §1
# [18] = target: GalNAc3S(b1-4)[Fuc(a1-3)]GlcNAc
# Outline: as §1
# Glc(a1-6)Glc(a1-6)Glc = target: Glc(a1-6)Glc(a1-6)Glc
# Outline: as §1
# [19] = target: GlcNAc(b1-2)[GlcNAc(b1-4)]Man(a1-3)[GlcNAc(b1-2)Man(a1-6)]Man(b1-4)GlcNAc(b1-4)GlcNAc
# Outline: as §1
# [20] = target: GlcNAc(b1-3)Gal(b1-4)GlcNAc(b1-3)Gal(b1-4)GlcNAc(b1-3)GalNAc
# Outline: as §1
# [21] = target: Man(a1-2)Man(a1-2)Man(a1-3)Man
# Outline: as §1
# [22] = target: Man(a1-2)Man(a1-2)Man(a1-3)[Man(a1-2)Man(a1-3)[Man(a1-2)Man(a1-6)]Man(a1-6)]Man(b1-4)GlcNAc(b1-4)GlcNAc
# Outline: as §1
# [23] = target: Man(a1-2)Man(a1-2)Man(a1-3)[Man(a1-2)Man(a1-6)[Man(a1-3)]Man(a1-6)]Man(b1-4)GlcNAc(b1-4)GlcNAc
# Outline: as §1
# [24] = target: Man(a1-2)Man(a1-3)[Man(a1-3)[Man(a1-6)]Man(a1-6)]Man(b1-4)GlcNAc(b1-4)GlcNAc
# Outline: as §1
# [25] = target: Man(a1-2)Man(a1-3)[Man(a1-6)]Man(a1-6)[Man(a1-2)Man(a1-3)]Man(b1-4)GlcNAc(b1-4)GlcNAc
# Outline: as §1
# [26] = target: Man(a1-2)Man(a1-6)[Man(a1-3)]Man(a1-6)[Man(a1-2)Man(a1-2)Man(a1-3)]Man(b1-4)GlcNAc(b1-4)GlcNAc
# Outline: as §1
# [27] = target: Man(a1-3)[Man(a1-6)]Man(a1-6)[Man(a1-2)Man(a1-3)]Man(b1-4)GlcNAc(b1-4)GlcNAc
# Outline: as §1
# [28] = target: Man(a1-3)[Man(a1-6)]Man(a1-6)[Man(a1-3)]Man(b1-4)GlcNAc(b1-4)GlcNAc
# Outline: as §1
# [29] = target: Man(a1-3)[Man(a1-6)]Man(b1-4)GlcNAc(b1-4)GlcNAc
# Outline: as §1
# [30] = target: Neu5Ac(a2-3)Gal(b1-4)GlcNAc(b1-2)Man(a1-3)[GlcNAc(b1-4)][Neu5Ac(a2-3)Gal(b1-4)GlcNAc(b1-2)Man(a1-6)]Man(b1-4)GlcNAc(b1-4)GlcNAc
# Outline: as §1
# [31] = target: Neu5Ac(a2-3)Gal(b1-4)GlcNAc(b1-3)[Neu5Ac(a2-3)Gal(b1-4)GlcNAc(b1-6)]GalNAc
# Outline: as §1
# [32] = target: Neu5Ac(a2-3)Gal(b1-4)[Fuc(a1-3)]GlcNAc(b1-6)[Gal(b1-3)]GalNAc
# Outline: as §1
# [33] = target: Neu5Ac(a2-3)Gal6S(b1-4)GlcNAc
# Outline: as §1
# [34] = target: Neu5Ac(a2-3)[GalNAc(b1-4)]Gal(b1-4)GlcNAc
# Outline: as §1
# [35] = target: Neu5Ac(a2-6)Gal(b1-4)GlcNAc
# Outline: as §1
# [36] = target: Neu5Ac(a2-6)Gal(b1-4)GlcNAc(b1-3)Gal(b1-4)GlcNAc(b1-2)Man(a1-3)[Neu5Ac(a2-6)Gal(b1-4)GlcNAc(b1-3)Gal(b1-4)GlcNAc(b1-2)Man(a1-6)]GalNAc
# Outline: as §1
# [37] = target: Neu5Ac(a2-6)Gal(b1-4)GlcNAc(b1-6)[Gal(b1-3)GlcNAc(b1-3)]Gal(b1-4)Glc
# Outline: as §1
# [38] = target: Neu5Ac(a2-8)Neu5Ac(a2-3)[Gal(b1-3)GalNAc(b1-4)]Gal(b1-4)Glc
# Outline: as §1
# [39] = target: Neu5Ac(a2-8)Neu5Ac(a2-8)Neu5Ac(a2-8)Neu5Ac(a2-3)[GalNAc(b1-4)]Gal(b1-4)Glc
# Outline: as §1
# [40] = target: Neu5Gc(a2-3)Gal(b1-4)GlcNAc(b1-3)Gal(b1-4)GlcNAc(b1-2)Man(a1-3)[Neu5Gc(a2-3)Gal(b1-4)GlcNAc(b1-3)Gal(b1-4)GlcNAc(b1-2)Man(a1-6)]Man(b1-4)GlcNAc(b1-4)GlcNAc
# Outline: as §1
# [41] = target: Neu5Gc(a2-3)Gal(b1-4)[Fuc(a1-3)]GlcNAc
# Outline: as §1
# [42] = target: Neu5Gc(a2-8)Neu5Gc(a2-3)Gal(b1-4)GlcNAc
# Outline: as §1
binder,measurement,setting,value
B1,glycan array binding signal (z-score),[1],-0.29
same,glycan array binding signal (z-score),Fuc(a1-2)Gal(b1-4)Glc6S,-0.254
same,glycan array binding signal (z-score),[2],3.54
same,glycan array binding signal (z-score),[3],5.19
same,glycan array binding signal (z-score),[4],-0.381
same,glycan array binding signal (z-score),[5],-0.234
same,glycan array binding signal (z-score),[6],-0.187
same,glycan array binding signal (z-score),[7],-0.273
same,glycan array binding signal (z-score),[8],-0.307
same,glycan array binding signal (z-score),[9],5.57
same,glycan array binding signal (z-score),[10],-0.295
same,glycan array binding signal (z-score),Gal(a1-2)Gal,-0.289
same,glycan array binding signal (z-score),[11],-0.148
same,glycan array binding signal (z-score),Gal(b1-3)Gal(b1-4)GlcNAc,-0.321
same,glycan array binding signal (z-score),[12],-0.271
same,glycan array binding signal (z-score),[13],-0.332
same,glycan array binding signal (z-score),[14],-0.39
same,glycan array binding signal (z-score),[15],3.74
same,glycan array binding signal (z-score),[16],1.64
same,glycan array binding signal (z-score),[17],3.52
same,glycan array binding signal (z-score),Gal3S(b1-4)GlcNAc6S,-0.163
same,glycan array binding signal (z-score),Gal3S4S(b1-4)GlcNAc,-0.289
same,glycan array binding signal (z-score),[18],-0.387
same,glycan array binding signal (z-score),Glc(a1-6)Glc(a1-6)Glc,-0.295
same,glycan array binding signal (z-score),[19],-0.101
same,glycan array binding signal (z-score),[20],-0.388
same,glycan array binding signal (z-score),[21],-0.29
same,glycan array binding signal (z-score),[22],3.93
same,glycan array binding signal (z-score),[23],4
same,glycan array binding signal (z-score),[24],4.38
same,glycan array binding signal (z-score),[25],4.07
same,glycan array binding signal (z-score),[26],4.83
same,glycan array binding signal (z-score),[27],6.51
same,glycan array binding signal (z-score),[28],4.21
same,glycan array binding signal (z-score),[29],3.44
same,glycan array binding signal (z-score),[30],-0.37
same,glycan array binding signal (z-score),[31],-0.389
same,glycan array binding signal (z-score),[32],-0.249
same,glycan array binding signal (z-score),[33],-0.272
same,glycan array binding signal (z-score),[34],-0.269
same,glycan array binding signal (z-score),[35],-0.276
same,glycan array binding signal (z-score),[36],1.27
same,glycan array binding signal (z-score),[37],-0.387
same,glycan array binding signal (z-score),[38],-0.3
same,glycan array binding signal (z-score),[39],-0.244
same,glycan array binding signal (z-score),[40],0.883
same,glycan array binding signal (z-score),[41],-0.366
same,glycan array binding signal (z-score),[42],-0.388
